Compound activity from PubChem.
In the library only some 3.5% were active in any assay of this set; here they are far more common.
Mcl1 Bid PPI – Mcl-1/Bid interaction inhibition | Q07820 | TR-FRET Mcl-1/Bid-Dy647 peptide binding, 1536-well | inhibition, % at 21.7 µM | 220,000 tested, 0.97% active | AID 1021;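 active = compounds that cut the binding signal by more than half at the single screening dose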;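 note: His-tagged Mcl-1 with europium anti-His antibody binding Bid BH3 peptide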
Target sequence (Q07820 whole entry, looked up): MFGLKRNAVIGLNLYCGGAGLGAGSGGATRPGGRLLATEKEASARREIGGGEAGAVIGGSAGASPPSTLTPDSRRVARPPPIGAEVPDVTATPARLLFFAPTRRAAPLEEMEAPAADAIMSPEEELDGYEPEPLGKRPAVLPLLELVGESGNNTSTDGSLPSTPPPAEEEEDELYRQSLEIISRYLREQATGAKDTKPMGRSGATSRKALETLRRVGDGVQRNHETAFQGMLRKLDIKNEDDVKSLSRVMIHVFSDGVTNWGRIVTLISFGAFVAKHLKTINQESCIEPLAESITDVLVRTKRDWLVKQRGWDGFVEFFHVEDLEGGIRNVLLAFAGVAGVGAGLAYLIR
Mcl-1 Bim block – inhibitors of Bim-Mcl-1 interaction, human; inhibition, % at 10 µM; 190,000 tested, 0.1% active; AID 1009; Bead-based flow cytometry, Bim peptide-Mcl-1 binding; in the data active = inhibition above about 40%
Hck Nef HTS – human Hck-Nef kinase inhibition | inhibition, % at 20 µM | 220,000 tested, 0.68% active | AID 463187 | Recombinant Hck-YEEI plus Nef, Z-Lyte FRET kinase assay | P08631;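 active = Hck-Nef kinase inhibition above about 50%, limit read from the data; inactive = inhibition below that limit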
Mcl1-Noxa inh – Mcl-1/Noxa interaction inhibition; TR-FRET Mcl-1/Noxa peptide binding, 2 h; 220,000 tested, 1.5% active; Q07820; AID 1022; inhibition, % at 21.7 µM;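 active = compounds that cut the protein-peptide binding signal by more than 50% relative to plate controls in a single-dose test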;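 note: His-tagged Mcl-1 with rhodamine Noxa BH3 peptide and terbium anti-His antibody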
eIF4E-4G inh – blocks eIF4E binding to eIF4G. P63073+Q04637. 220,000 tested, 0.37% active. TR-FRET eIF4E-eIF4GI(517-606) binding, 2 h. inhibition, % at 21.7 µM;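 active = inhibition above about 30%, limit read from the data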
14-3-3 Bad PPI – disrupts binding of bovine 14-3-3 zeta to phospho-Bad peptide. inhibition, % at 21.7 µM. TR-FRET 14-3-3zeta/Dy647-pBad peptide displacement, 1 h. 220,000 tested, 0.71% active. AID 781;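 active = inhibition above about 70%, limit read from the data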
Target sequence (P63103 whole entry, looked up): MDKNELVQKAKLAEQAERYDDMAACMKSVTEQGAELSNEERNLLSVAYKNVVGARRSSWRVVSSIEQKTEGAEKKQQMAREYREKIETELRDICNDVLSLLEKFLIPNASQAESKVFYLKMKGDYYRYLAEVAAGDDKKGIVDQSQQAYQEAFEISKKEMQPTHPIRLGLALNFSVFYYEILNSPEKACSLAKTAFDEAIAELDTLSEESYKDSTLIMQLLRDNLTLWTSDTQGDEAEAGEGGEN
Large screens that a line does not name were inactive; [ ] = another dose, or the depositor's remark.

CNc1ccc(Br)cc(C(=O)/C=C/c2ccc(OC)cc2OC)c1=O	Mcl1-Noxa inh 76
Cc1c(Cc2ccccc2)c(=O)oc2cc(OC(=O)c3ccccc3)ccc12	none
CC1Cc2cccc3c(O)c(C(=O)c4nn[nH]n4)c(=O)n1c23 (stereo not drawn)	none
Cn1cc(Cl)c(C(=O)Nc2nc3ccc([N+](=O)[O-])cc3s2)n1	Mcl1 Bid PPI 52, Mcl1-Noxa inh 62
CCOC(=O)C1CCN(CC(=O)Nc2c(C(=O)OC)[nH]c3cccc(Cl)c23)CC1	Mcl1 Bid PPI 99
C=CCOc1ccc(CNCCc2ccc(S(N)(=O)=O)cc2)cc1	none
CCC12CSc3nc(Cl)ccc3N1C(=O)C(=O)N2C (stereo not drawn)	none (no result: Mcl-1 Bim block)
Cc1[nH][nH]c(=O)c1C(c1ccc(-c2ccc(Cl)cc2Cl)o1)c1c(C)[nH][nH]c1=O	none
Cc1nc(-c2cccc(S(=O)(=O)N3CCCC(C)C3)c2)cs1 (stereo not drawn)	14-3-3 Bad PPI 80.4
NC(=O)CSc1ccc(F)cc1	none
O=C(/C=C/c1cccc(OCc2ccccc2)c1)c1cccnc1	Mcl1 Bid PPI 55
O=C(/C=C/c1ccco1)NC(=S)Nc1ccc(O)c(-c2nc3ccccc3s2)c1	Mcl1 Bid PPI 59, Mcl1-Noxa inh 52
CC1=CC2=NC(=O)CC(C)(C(=O)N(CC(=O)NC3CCCC3)c3ccccc3C)N2C=C1 (stereo not drawn)	none (no result: Mcl-1 Bim block)
CCOC(=O)c1c(CN2CCCCC2)oc2ccc(OC)cc12	none
COc1cccc(Nc2nc(-c3cccc(N4C(=O)c5ccccc5C4=O)c3)cs2)c1	14-3-3 Bad PPI 84
O=C(OC1CCCCC1)c1ccc2c(c1)C1C=CCC1C(C(=O)O)N2 (stereo not drawn)	Mcl1 Bid PPI 98, Hck Nef HTS 77, Mcl1-Noxa inh 108, eIF4E-4G inh 62[fluorescence artefact?]
CCOc1cc(/C=C2\C(=O)N(c3nc(-c4ccc(Br)cc4)cs3)N=C2c2ccccc2)ccc1O	Mcl1 Bid PPI 81, Mcl1-Noxa inh 94
O=[N+]([O-])c1cc(/C=N\Nc2nc(-c3ccccc3)cs2)ccc1O	none
COc1ccccc1NCCC(=O)OCC(=O)NCc1ccco1	Mcl1-Noxa inh 64
O=c1[nH]c(C(Cl)Cl)nc2sc3c(c12)CCN(Cc1ccccc1)C3	Mcl1-Noxa inh 94
O=C(COC(=O)c1ccccc1)NCc1ccco1	none
COc1ccc2[nH]c(=O)cc(C(=O)O)c2c1	none
CN=c1scc(C)n1/N=C/c1cc(Br)c(O)c(OC)c1	Mcl1-Noxa inh 53
COc1ccc(OC)c(/C=N/N(C)c2ccccc2)c1	none
O=C(O)c1ccc2c(c1)[C@@H]1C=CC[C@@H]1[C@H](c1ccccn1)N2	none (no result: Mcl1 Bid PPI, Mcl-1 Bim block, Mcl1-Noxa inh, eIF4E-4G inh, 14-3-3 Bad PPI)
CC1(C)Cc2c(c(-c3ccco3)nc3sc4c(NCCN5CCOCC5)ncnc4c23)CO1	Mcl1-Noxa inh 63
CC1(C)N([O-])c2cc([N+](=O)[O-])ccc2[N+]1=O	Mcl1-Noxa inh 85 (no result: Mcl-1 Bim block)
OCC1(O)OC[C@@H](O)[C@H]1O (stereo partly drawn)	none (no result: Mcl-1 Bim block)
COc1cccc(-c2cc(C(F)(F)F)nc(N3CCOCC3)n2)c1	none
O=C(CSc1nc2nc(-c3cccs3)cc(C(F)(F)F)c2c(=O)[nH]1)Nc1ccc(F)c(F)c1	Hck Nef HTS 54
NNC(=O)CNC(c1ccccc1)c1cc(Br)ccc1NC(=O)c1ccccc1Br (stereo not drawn)	none
O=C(CSc1nccc(=O)[nH]1)c1ccccc1Br	Mcl1 Bid PPI 71
COc1ccccc1/C=C/C=N/NC(=O)c1cc(-c2ccc(C)o2)[nH]n1	none (no result: Mcl-1 Bim block)
CC(O/N=C\c1ccccc1O)C(=O)Nc1ccccc1C(=O)N1CCOCC1 (stereo not drawn)	none
Oc1cccc(C(O)CNCc2ccc(-c3ccccc3)cc2)c1 (stereo not drawn)	14-3-3 Bad PPI 77.4
O=C(CN1C(=O)CCC1=O)Nc1ccc(Cc2ccc(NC(=O)CN3C(=O)CCC3=O)cc2)cc1	none
CCN1/C(=C2/OC(=S)N(C)C2=O)Sc2ccccc21	none
Cc1nc2ncnn2c(C)c1CCC(=O)Nc1ccc(S(=O)(=O)N2CCCCCC2)cc1	Mcl1 Bid PPI 52.2
COc1ccc(NC(=O)/C(C#N)=C/c2ccc(Br)o2)cc1	Mcl1-Noxa inh 58
CS(=O)(=O)NCc1ccc(C(=O)O)cc1	none
COc1ccc2c(c1)nc(SCC(C)O)n2C (stereo not drawn)	none
O=C(Nc1nc(-c2cccc3ccccc23)cs1)c1ccc2c(c1)S(=O)(=O)c1ccccc1C2=O	Mcl1-Noxa inh 62
Cc1ccccc1NC(=O)c1c(C)[nH]c(=S)c(C#N)c1-c1ccc(Cl)cc1	Mcl1 Bid PPI 71.3 (no result: Mcl-1 Bim block)
COC(=O)c1[nH]c2ccc(Cl)cc2c1NC(=O)Oc1ccccc1	Mcl1-Noxa inh 51
CN(C)S(=O)(=O)c1ccc(NC(=O)CCNC(=O)c2ccc([N+](=O)[O-])cc2)cc1	none
Cc1ccc(NC(=O)c2cc(NC(=O)c3ccco3)ccc2N2CCOCC2)cc1	none
COc1cc(NC(=O)CSc2nccc(C)n2)c(C)cc1[N+](=O)[O-]	Mcl1-Noxa inh 57
OCCC1CN(Cc2ccc3c(c2)CCO3)CCN1Cc1ccc(F)cc1 (stereo not drawn)	none
CCCc1[nH]n(-c2ccc([N+](=O)[O-])cc2)c(=O)c1C=NCCCn1ccnc1	none
COc1cccc(OCC(=O)O)c1	none
CCOC(=O)C1(Cc2cccc(OC)c2)CCN(Cc2ccccc2)CC1	none
COC(=O)c1ccc(NC(=O)c2ccccc2N(C)S(=O)(=O)c2ccccc2)cc1	Mcl1 Bid PPI 98.1
CC(=O)/C(=N\Nc1ccccc1)Sc1cccc2cccnc12	Mcl1-Noxa inh 69
O=C(NC(=S)Nc1nc2c(ccc3ccccc32)s1)c1cccs1	none
O=C(N=Nc1c(O)[nH]c2ccc([N+](=O)[O-])cc12)c1cc(-c2ccccc2Cl)nc2ccccc12	Mcl1 Bid PPI 96, Mcl1-Noxa inh 77, eIF4E-4G inh 34, 14-3-3 Bad PPI 94[fluorescence artefact?]
Cc1ccc(S(=O)(=O)Nc2nc3ccccc3nc2N2CCN(c3ccccc3F)CC2)cc1	Mcl1-Noxa inh 51
Cc1ccc(S(=O)(=O)N2CCOCC(=O)NCCOCCNC(=O)COCC2)cc1	none
CCCC(=O)Nc1cc(C(=O)O)ccc1Sc1ccccc1	none
CCCc1c(C(=O)NNc2cc(C(F)(F)F)ccc2Cl)cnn1-c1ccccc1	none (no result: Mcl-1 Bim block)
CC(=O)Nc1ccc(NC(=O)COC(=O)c2ccccn2)cc1	none
FC(F)(F)c1cccc(N2CCN(Cc3cccnc3)CC2)c1	none
CCC(CC)=N/N=C/c1c(O)n(CC)c2cc(C3=NNC(=O)CC3)ccc12	Mcl1 Bid PPI 65.7
CCOc1cc(/C=C2\C(=O)NN(c3ccccc3)C2=O)cc([N+](=O)[O-])c1O	Mcl1-Noxa inh 51
Cc1cc(=O)oc2cc(NS(=O)(=O)c3ccccc3)ccc12	Hck Nef HTS 114 (not shown: Mcl-1 Bim block)
Oc1ccc(Br)cc1-c1cc(-c2ccc(Cl)cc2)n[nH]1	Mcl1-Noxa inh 82.0
COC1CCCN(C(=O)c2ccc(OC3CCN(CCc4ccccc4)CC3)cc2)C1 (stereo not drawn)	none
COc1ccc([N+](=O)[O-])cc1NC(=O)CSc1ncccn1	none
CCCc1nc2sc3c(=O)n(N)cnc3c2c2c1CCCC2	none
CCOc1ccc(NC2=C(Cl)C(=O)N(Cc3ccccc3)C2=O)cc1	none
